Results reported in publication PMC11062922 (Nature Chemical Biology, 2023).
pEC50, pKd: −log10 of the molar value. Where two headings read alike, the source gives them in different places.

Tests used:
Set-up in all cases: species or system human, MV4-11 + K-562 + COLO205 + SK-N-BE2 + OVCAR-8
PRKD1 = details: read-out: apparent Kd, n = 1
SPR [1] = details: read-out: apparent Kd, n = 1
CSNK1D = details: compound concentrations:0.3nM, 1nM, 3nM, 10nM, 30nM, 100nM, 300nM, 1000nM,R2:0.90408083948088502,slope:1.4813297755061099,EC50 Standard Error, by the legend:Standard error of the EC50 estimation as provided by the drc package.
CSNK1E = details: compound concentrations:0.3nM, 1nM, 3nM, 10nM, 30nM, 100nM, 300nM, 1000nM,R2:0.89444069129231096,slope:0.86279178326481998,EC50 Standard Error, by the legend:Standard error of the EC50 estimation as provided by the drc package.
MAPK14 = details: compound concentrations:0.3nM, 1nM, 3nM, 10nM, 30nM, 100nM, 300nM, 1000nM,R2:0.95433345689641902,slope:0.62517275376181303,EC50 Standard Error, by the legend:Standard error of the EC50 estimation as provided by the drc package.
MAPKAPK2 = details: compound concentrations:0.3nM, 1nM, 3nM, 10nM, 30nM, 100nM, 300nM, 1000nM,R2:0.91890870064253904,slope:1.05096662120135,EC50 Standard Error, by the legend:Standard error of the EC50 estimation as provided by the drc package.
RIPK2 = details: compound concentrations:0.3nM, 1nM, 3nM, 10nM, 30nM, 100nM, 300nM, 1000nM,R2:0.98843771673654501,slope:0.97698272947785902,EC50 Standard Error, by the legend:Standard error of the EC50 estimation as provided by the drc package.
RIPK3 = details: compound concentrations:0.3nM, 1nM, 3nM, 10nM, 30nM, 100nM, 300nM, 1000nM,R2:0.88646274803772895,slope:5.0878054739021197,EC50 Standard Error, by the legend:Standard error of the EC50 estimation as provided by the drc package.
SPR [2] = details: compound concentrations:0.3nM, 1nM, 3nM, 10nM, 30nM, 100nM, 300nM, 1000nM,R2:0.99512909296274499,slope:1.24359258072984,EC50 Standard Error, by the legend:Standard error of the EC50 estimation as provided by the drc package.
TGFBR2 = details: compound concentrations:0.3nM, 1nM, 3nM, 10nM, 30nM, 100nM, 300nM, 1000nM,R2:0.95772159417417102,slope:0.90025260883160396,EC50 Standard Error, by the legend:Standard error of the EC50 estimation as provided by the drc package.
AGK = details: read-out: apparent Kd, compound concentrations: 100 nM and 1000 nM (sheet 'Samples'), n = 1
ARAF = details: read-out: apparent Kd, compound concentrations: 100 nM and 1000 nM (sheet 'Samples'), n = 1
BMPR1A = details: read-out: apparent Kd, n = 1
BRAF = details: read-out: apparent Kd, compound concentrations: 100 nM and 1000 nM (sheet 'Samples'), n = 1
ERBB3 = details: read-out: apparent Kd, compound concentrations: 100 nM and 1000 nM (sheet 'Samples'), n = 1
MAP3K2 = details: read-out: apparent Kd, compound concentrations: 100 nM and 1000 nM (sheet 'Samples'), n = 1
MAP3K5 = details: read-out: apparent Kd, compound concentrations: 100 nM and 1000 nM (sheet 'Samples'), n = 1
PIK3C2B = details: read-out: apparent Kd, compound concentrations: 100 nM and 1000 nM (sheet 'Samples'), n = 1
PYGL = details: read-out: apparent Kd, compound concentrations: 100 nM and 1000 nM (sheet 'Samples'), n = 1
ZAK = details: read-out: apparent Kd, compound concentrations: 100 nM and 1000 nM (sheet 'Samples'), n = 1
[3] = compound concentrations:100 nM and 1000 nM (sheet 'Samples')
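Wherever pEC50 is given: competition pulldown with Kinobeads ε in cell lysates, inhibitor preincubated 45 min at 4 °C, bound kinases quantified by LC–MS/MS against DMSO control.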
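Wherever pKd is given: competition pulldown with Kinobeads ε in cell lysates, inhibitor preincubated 45 min at 4 °C, bound kinases quantified by LC–MS/MS against DMSO control.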

O=C1NC(=O)C(N2CCc3ccccc32)=C1c1ccccc1Cl [SB-373598]
potency estimated from few doses (PRKD1; [3]): 1580 nM

Cl.NCc1ccc(-c2nc(-c3ccc(Cl)c(O)c3)c(-c3ccncc3)[nH]2)cc1 [SB-476429-A]
potency estimated from few doses (SPR [1]; [3]): 32.3 nM
pEC50 (CSNK1D): 6.52
pKd (CSNK1D; read-out: apparent Kd): 6.52
pEC50 (CSNK1E): 6.19
pKd (CSNK1E; read-out: apparent Kd): 6.19
pEC50 (MAPK14): 6.76
pKd (MAPK14; read-out: apparent Kd): 6.76
pEC50 (MAPKAPK2): 6.76
pKd (MAPKAPK2; read-out: apparent Kd): 6.76
pEC50 (RIPK2): 7.25
pKd (RIPK2; read-out: apparent Kd): 7.54
pEC50 (RIPK3): 6.53
pKd (RIPK3; read-out: apparent Kd): 6.54
pEC50 (SPR [2]): 7.48
pKd (SPR [2]; read-out: apparent Kd): 7.48
pEC50 (TGFBR2): 6.06
pKd (TGFBR2; read-out: apparent Kd): 6.12

Cn1ncc2c(N)ncnc21 [SKF-18267]
potency estimated from few doses (AGK; CATDS: 3.9029734313372399E-3): 1420 nM
potency estimated from few doses (ARAF; CATDS: 4.8255610001080402E-3): 874 nM
potency estimated from few doses (BMPR1A; compound concentrations: 100 nM and 1000 nM (sheet 'Samples'), CATDS: 5.9129989995003003E-3): 595 nM
potency estimated from few doses (BRAF; CATDS: 3.54255463702716E-3): 1870 nM
potency estimated from few doses (ERBB3; CATDS: 3.9998602619286698E-3): 1340 nM
potency estimated from few doses (MAP3K2; CATDS: 4.2783500511549997E-3): 1140 nM
potency estimated from few doses (MAP3K5; CATDS: 4.32123334572214E-3): 1110 nM
potency estimated from few doses (PIK3C2B; CATDS: 6.2624130491241497E-3): 539 nM
potency estimated from few doses (PYGL; CATDS: 4.6532954394714601E-3): 943 nM
potency estimated from few doses (SPR [1]; compound concentrations: 100 nM and 1000 nM (sheet 'Samples'), CATDS: 4.8201807384516803E-3): 876 nM
potency estimated from few doses (ZAK; CATDS: 4.0930423662174304E-3): 1260 nM

CCn1c(-c2nonc2N)nc2c(-c3ccccc3)ncc(OCCCN)c21.CCn1c(-c2nonc2N)nc2c(-c3ccccc3)ncc(OCCCN)c21.O=C(O)C(F)(F)F.O=C(O)C(F)(F)F [GSK260205A]
potency estimated from few doses (PRKD1; compound concentrations: 100 nM and 1000 nM (sheet 'Samples'), CATDS: 2.9847294929188299E-2): 1340 nM

Cl.Cl.NC(CNC(=O)c1cc(Br)c(-c2ccnc3[nH]ccc23)s1)c1ccccc1.NC(CNC(=O)c1cc(Br)c(-c2ccnc3[nH]ccc23)s1)c1ccccc1 (stereo not shown) [GSK1322949A]
potency estimated from few doses (AGK; CATDS: 3.3484364918531399E-2): 953 nM
potency estimated from few doses (ARAF; CATDS: 6.3043035692660204E-2): 316 nM

O=C(O)C(F)(F)F.O=C(O)C(F)(F)F.O=c1[nH]ccc2nc(N[C@@H]3CCCNC3)nc(Nc3ccc(S(=O)(=O)N4CCOCC4)cc3)c12.O=c1[nH]ccc2nc(N[C@@H]3CCCNC3)nc(Nc3ccc(S(=O)(=O)N4CCOCC4)cc3)c12 [GSK2177277A]
potency estimated from few doses (MAP3K2; CATDS: 7.1783793001346102E-3): 889 nM

CNCc1ccc(-c2cc(-c3nc(-c4ccc(S(=O)(=O)C(C)C)cc4)cnc3N)on2)cc1 [VE-822]
potency estimated from few doses (BMPR1A; [3]): 764 nM

CCn1c(-c2cccnc2O)nc2cnccc21 [SB-736715]
potency estimated from few doses (PYGL; CATDS: 1.35129561389799E-2): 1630 nM

CCC(CC)(CC)n1cnc2c(N)ncnc21 [SKF-97620]
potency estimated from few doses (PIK3C2B; CATDS: 4.5061031673298398E-2): 395 nM

CNCC1CCn2c(c(C3=C(c4cn(C)c5ccccc45)C(=O)NC3=O)c3ccccc32)C1 (stereo not shown) [RO0318676-000]
potency estimated from few doses (BRAF; CATDS: 2.6106742003508401E-2): 2340 nM

CNc1nccc(-c2ccc3c(N)n[nH]c3c2)n1 [GSK2206003A]
potency estimated from few doses (ERBB3; CATDS: 5.0565668903585798E-2): 1580 nM

CC(C)N1CC(=O)N(C)c2cnc(Nc3cccc(S(=O)(=O)CCN4CCOCC4)c3)nc21 [BI00009348]
potency estimated from few doses (MAP3K5; CATDS: 5.27372855942096E-2): 1550 nM
potency estimated from few doses (ZAK; CATDS: 5.0114665499168799E-2): 1820 nM
